Laboratory results from PubChem BioAssay (NCATS).
Values joined by “and” are separate entries in the source; they are usually repeats but may differ in a detail not shown here. Equal entries are not always repeated. Results filed as inconclusive are left out. Unmarked numbers belong to inactive results. The call rests on the fitted dose curve.

The molecules below were run against Bile acid receptor (Homo sapiens) (UniProt Q96RI1) (assay: qHTS assay for small molecule agonists of farnesoid X receptor signaling (AID 588527;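 further: series mostly up to about 77 µM; 0% = vehicle basal and 100% = reference agonist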)). Settings: HEK293T FXR-UAS-bla, beta-lactamase ratio, 16 h; activation: active compounds read high.
How it was run: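 FXR-UAS-bla HEK293T cells (10% dialyzed FBS) preincubated 5-7 h at 37 C, then compounds at up to 92 uM for 16 h at 37 C. CCF4 beta-lactamase read-out after 2 h RT. Normalized to chenodeoxycholic acid (100 uM) and DMSO; Hill fit gave EC50 and efficacy.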

Chain of Bile acid receptor (Homo sapiens) (Q96RI1 whole entry, looked up): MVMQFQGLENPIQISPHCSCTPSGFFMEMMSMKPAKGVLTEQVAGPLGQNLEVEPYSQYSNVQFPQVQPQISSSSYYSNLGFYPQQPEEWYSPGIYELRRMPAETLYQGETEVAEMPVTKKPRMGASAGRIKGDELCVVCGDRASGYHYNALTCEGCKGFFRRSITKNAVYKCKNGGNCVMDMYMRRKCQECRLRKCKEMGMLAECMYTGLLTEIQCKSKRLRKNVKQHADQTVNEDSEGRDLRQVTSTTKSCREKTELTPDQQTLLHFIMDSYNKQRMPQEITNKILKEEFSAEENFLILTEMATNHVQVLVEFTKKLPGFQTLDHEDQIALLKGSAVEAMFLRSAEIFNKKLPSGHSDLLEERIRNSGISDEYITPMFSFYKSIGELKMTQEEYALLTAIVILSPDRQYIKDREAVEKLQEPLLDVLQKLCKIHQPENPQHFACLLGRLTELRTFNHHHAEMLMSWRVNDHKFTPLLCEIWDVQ

| Structure (SMILES) | activation |
| --- | --- |
| c1ccc2cc3ccccc3cc2c1 | -1.8% |
| S=C1NC=NC2N=CNC12 (stereo not given) | -5.16% |
| O=[N+]([O-])c1cccc(Cl)c1Cl | -2.65% and -2.56% |
| C/C=C1\CC2C=CC1C2 (stereo not given) | 0.0193% |
| CC(=O)CC(C)C | -0.151% |
| Cn1c(=O)[nH]c(=O)n(C2CCCCC2)c1=O | 2.64% |
| COc1cccc(N)c1 | 2.13% |
| Oc1c(Cl)ccc(Cl)c1Cl | -2.11% |
| O=P(O)(O)O | 0.993% |
| CS/C(=N\O)C(=O)N(C)C | -1.99% |
| COc1ccc(C(=O)Nc2ccccc2)cc1[N+](=O)[O-] | -2.07% |
| Nc1ccc(N)c(Cl)c1 | -0.837% |
| CC(=O)O[C@@H]1CC(C)=C2[C@H]1[C@H](C)CC[C@H]2/C=C(\C)C(=O)O | 0.825% |
| CCO | -3.44% |
| CC(C)C[C@H](NC(=O)OCC1c2ccccc2-c2ccccc21)C(=O)O | -0.845% |
| CCCCNS(=O)(=O)c1ccccc1 | 2.61% |
| Nc1ccc(S(=O)(=O)O)cc1 | -1.98% and -2.03% |
| CCCC(C)CO (stereo not given) | 1.08% |
| CCCCCCCCCCCC(=O)OC | 11.1% |
| CC(C)(C)c1ccc(O)c(C(C)(C)C)c1 | 3.24% |

| Structure (SMILES) | activation |
| --- | --- |
| CC(=O)CC(=O)Nc1ccccc1 | 0.0824% and -0.252% |
| CC(C)(C)c1n[nH]c(=O)n(N)c1=O | 2.05% |
| O=C(O)c1ccc2c(c1)C(=O)OC2=O | -5.89% |
| CCCOC(=O)c1cc(O)c(O)c(O)c1 | -0.748% |
| O=Cc1ccc(CO)o1 | 2.1% |
| NC1=NC(S)C2N=CN=C2N1 (stereo not given) | 2.34% |
| CO[Si](CCCNCCC[Si](OC)(OC)OC)(OC)OC | 1.6% |
| O=C1c2ccccc2C(=O)C1(O)O | 2.64% |
| CC(C)(C)OC=O | -2.91% |
| CCCCCCCC(=O)Oc1c(Br)cc(C#N)cc1Br | 1.95% |
| O=S(=O)(O)c1cc(S(=O)(=O)O)c2c(N=Nc3ccccc3)c(O)ccc2c1 | 2.46% |
| CSc1ccc(Cl)cc1 | -0.0441% |
| Nc1cccc(N)c1 | 0.315% |
| OB(O)O | 1.87% and 2.1% |
| O=P(O)(OCc1ccccc1)OCc1ccccc1 | -0.26% |
| O=c1oc2cc(O)ccc2c2oc3cc(O)ccc3c12 | 8.73% |
| CC1CCC2CC1C2(C)C (stereo not given) | 3.3% |
| Cc1ccc2cccnc2c1 | 1.5% |
| Cc1ccc(C(C)(C)C)c(O)c1 | -1.53% |
| C=CCOC(=O)CCCCCCCC | -1.24% |
